Reference: ChEMBL document CHEMBL4513216, “Probing the Open Global Health Chemical Diversity Library for Multistage-Active Starting Points for Next-Generation Antimalarials” (ACS Infect Dis, 2020)
Hit rate of the full screen: of about 69,000 compounds, about 8,600 (12%) showed an effect of 50% or more. This is one part of a sample in which strong results are shown more often than they occur.

Test system: Plasmodium berghei
Assay: Screen against P. berghei liver stage (PbLuc), transformed with Luciferase, at 10uM
Assay type: functional, HepG2
Settings: tested at 10 uM

Row | SMILES | INHIBITION
1 | CCSc1ccccc1C(=O)NCCn1nc(-n2cncn2)ccc1=O | 16.5%
2 | CCS(=O)(=O)N1C[C@@H](C(=O)NC(C)C)[C@@]2(Cc3ccccc3C(=O)N2)C1 | -8.31%
3 | COCCN1C(=O)[C@@H]2CC[C@H]1CN(c1ncccn1)C2 | -33.4%
4 | N#Cc1cccc(C(=O)N2CC[C@H]3[C@H]2CCN3CC2CCOCC2)c1 | 34.6%
5 | Cc1ccn(-c2ccc(N3CCCN(Cc4ccccc4)CC3)nn2)n1 | 6.39%
6 | CSCCc1nc(-c2ccc3c(c2)OCO3)n(C)n1 | 25.9%
7 | Cc1c[nH]c(C2CCCN(Cc3cccc(C(=O)O)c3)C2)n1 (stereo not given) | 6.26%
8 | Cc1cnc(CN(C)C2CCN(Cc3sc(C)nc3C)C2)o1 (stereo not given) | 21.6%
9 | Cc1nc(C)n(CC2CCCN2c2ncnc3ccsc23)n1 (stereo not given) | 27.8%
10 | CN(Cc1cnn(C)c1)C1CCCN(Cc2noc(C3CC3)n2)C1 (stereo not given) | 14.9%
11 | CCc1ncc2c(n1)CN(c1cc(NC3CC3)nc(N)n1)C2 | -49.6%
12 | O=C(O)Cn1ccc(=O)c2ccc(Cl)cc21 | 11.1%
13 | COc1cccc(CC(=O)N2Cc3nccn3CC(CN(C)C)C2)c1 (stereo not given) | 40.8%
14 | Cc1nc(Cn2c(=O)cnc3ccccc32)n(C)n1 | 17.6%
15 | Cc1noc(C)c1CCC(=O)NCC1(O)CCCN(c2ccccn2)C1 (stereo not given) | 30.4%
16 | Cc1n[nH]cc1CNC(=O)CCCc1cccs1 | 54.5%
17 | Cc1nc(-c2ccc(C(=O)O)cc2)cc(C2CCN(C(C)C)CC2)n1 | 26.3%
18 | CCc1cc(=O)[nH]c2nnc(SCC(=O)N3CCC(C)CC3)n12 | 14.4%
19 | Cc1cc2ncn(C(=O)N3CCCCC3)c2cc1C | -16%
20 | COc1ccc(-n2cc(CNC(=O)c3cscn3)nn2)cc1 | -27.3%
21 | OCCN1CCC(F)(F)C2(CCN(c3cccnc3)C2)C1 (stereo not given) | 60.2%
22 | COc1ccc(CNc2cc(-c3nc(C)no3)ccn2)c(OC)c1 | 6.61%
23 | COc1ccc(NC(=O)c2ccccc2NCc2ncnn2C)cc1 | 47.4%
24 | CC(C)N1[C@H](Cn2cncn2)C[C@@H]2CN(Cc3nccn3C)CC[C@@H]21 | 37.6%
25 | O[C@H]1[C@H](NCCc2cnccn2)c2ccccc2C12CCNCC2 | 57.8%
26 | COc1cc(CN2CCCCCC2c2cccs2)cc(OC)c1O (stereo not given) | 50.8%
27 | O=C(c1cscn1)N1CC[C@@H]2[C@@H]1CCN2CC1CCOC1 (stereo not given in full) | 49.4%

Row | SMILES | INHIBITION
28 | O=C(C[S+]([O-])Cc1cccc(F)c1)NC1CCCC1 (stereo not given) | 54.4%
29 | COCCN1CCC2(CC1)CN(C(=O)N(C)C)c1ccc(C)cc12 | 26.2%
30 | Cc1cccc(N(C)Cc2cc(=O)n3oc(C)cc3n2)c1 | 43.5%
31 | CSc1nccc(N2CCCC(c3nccn3C(C)C)C2)n1 (stereo not given) | 27.6%
32 | CSc1ccc(C(=O)N2C[C@@H]3CC[C@H]2CN(Cc2cccnc2)C3)cc1 | -5.19%
33 | Cc1ccccc1N1CCN(C(=O)c2cscn2)C(C)C1 (stereo not given) | 10.3%
34 | COc1c(CNCc2ccc(C(=O)N(C)C(C)C)cc2)c(C)nn1C | 88.5%
35 | Cc1occc1C(=O)N1C[C@@H]2[C@@H](C1)OCC(=O)N2Cc1cccnc1 | -6.23%
36 | COC(=O)c1ccc(N(C(=O)c2cc(Cl)ccn2)C(C)C)c(C)c1 | 19.4%
37 | COc1ccc(OC)c(-c2nc(CN(C)Cc3noc(C)n3)c(C)o2)c1 | 31.1%
38 | COc1cccc(-c2noc(C3CCN(Cc4cn(C)nc4C)C3)n2)c1 (stereo not given) | 84.8%
39 | CCC(O)CN(CC(=O)Nc1cc(C)no1)c1ccccc1 (stereo not given) | 16.8%
40 | COc1ccccc1CCC(=O)N1CCCC(OCc2cccnc2)C1 (stereo not given) | 25.8%
41 | CN(CCc1cccs1)C1CCCN(Cc2noc(C3CC3)n2)C1 (stereo not given) | 51.8%
42 | Cc1ncccc1C(=O)Nc1cccc(Cn2ccccc2=O)c1 | 38.5%
43 | CC(C)NC(=O)Cn1cc(-c2ccccc2)ncc1=O | 12.9%
44 | CN1CCC(n2nc(Cc3cccc(Cl)c3)nc2Cn2cnnn2)CC1 | 15.7%
45 | Cc1noc(C)c1-c1nc(N(C)CCN(C)C)ncc1-c1cnccn1 | 2.71%
46 | CC(=O)N1CCC(c2nc3ccc(C)cn3n2)CC1 | 1.7%
47 | CNC(=O)[C@H]1C[C@@H]2CCN(Cc3ccc4c(c3)OCO4)C[C@@H]2O1 | -9.18%
48 | Cc1[nH]c2ccccc2c1-c1ccnc(N[C@@H](C)CO)n1 | 85.7%
49 | O=C(CCc1cc(O)no1)N1CCCC(OCc2cccnc2)C1 (stereo not given) | 23.6%
50 | CCn1cncc1CN1CCN(CC2(c3ccc(C)cc3)CC2)CC1 | -29.9%
51 | Cc1nc(CN2CCCC(NCCCc3ccccc3)C2)no1 (stereo not given) | -7.31%
52 | CCOC(=O)CSc1nnc([C@@H](N)C(C)CC)o1 (stereo not given in full) | -30.6%
53 | COc1c(CNC(c2cccc(F)c2)c2nccn2C)c(C)nn1C (stereo not given) | -16.8%
54 | CCCS(=O)(=O)N1CCN(c2ccnc(N3CCCCC3)n2)CC1 | 59.8%

Row | SMILES | INHIBITION
55 | Cc1ccccc1-n1cc(-c2ccnc(N[C@H](CO)C(C)C)n2)cn1 | 68.2%
56 | Cc1cc(C(F)(F)F)nc(CNC(=O)CCC2CCCCN2C)n1 (stereo not given) | 38.7%
57 | CN(C)S(=O)(=O)N1CCN(c2ccnc(N3CCCCC3)n2)CC1 | 43.1%
58 | CCO[C@H]1C[C@@H](O)C12CCN(C(=O)CCN1CCCC1=O)CC2 | 14.5%
59 | O=C(CCc1cc2n(n1)CCCNC2)NCCCSC1CCCCC1 | 40.3%
60 | Cc1nc(CN(C)CC2CCCN(CCc3ccc(Cl)cc3)C2)n(C)n1 (stereo not given) | 39.3%
61 | NC(=O)c1ccc(C2CCCNC2)nc1 (stereo not given) | 26.8%
62 | CCCS(=O)(=O)N1CCC2(CC1)CC(N1CCCC1)c1ccccc12 (stereo not given) | 71.8%
63 | CCc1nnc(C2Cc3ccccc3CN2Cc2nc(C3CC3)no2)o1 (stereo not given) | 60.9%
64 | Cn1cc(NC(=O)N2CCCC2c2ccccn2)ccc1=O (stereo not given) | -80.7%
65 | COCCCNC(=O)CN1CCSC(c2ccccc2)C1 (stereo not given) | 3.88%
66 | O=C(NC1CCCC1)[C@@H]1C[C@@H]2CCN(Cc3ccoc3)C[C@H]2O1 | 54.8%
67 | Cc1nc(C)n(CC2CCCN(CCCc3ccccc3)C2)n1 (stereo not given) | 44.3%
68 | CNC(=O)[C@@]12CCCN(c3ncccn3)[C@@H]1CN(C)C2 | -17.4%
69 | Cc1cccc(CN2CCN(c3ncnc4[nH]cnc34)CC2CCO)n1 (stereo not given) | 47.2%
70 | CN1C[C@@H]2CC[C@H]1CN(C(=O)COCc1nc3ccc(F)cc3[nH]1)C2 | 35.1%
71 | CC(=O)N1CCN(C(=O)c2cnn(-c3ccccc3Cl)c2)CC1 | 56.1%
72 | O=C(NC1CC1)[C@@H]1C[C@@H]2CCN(Cc3ccccc3)C[C@H]2O1 | 29.9%
73 | CN(C)CCN(C)C(=O)NC1CCC(Oc2ccccc2C#N)CC1 (stereo not given) | 34%
74 | CC(C)CNC(=O)c1sccc1-n1cnnn1 | 32.3%
75 | O=C(c1ccn(COc2ccc(F)cc2)n1)N1CCCC1 | -28%
76 | Cc1ncc(CN2CCCC(c3cc(C(F)(F)F)[nH]n3)C2)s1 (stereo not given) | -17.6%
77 | Cc1cnn(CC2CCCN2Cc2noc(C(C)(C)C)n2)c1 (stereo not given) | -9.37%
78 | CCOc1cc(C)nc(N2CCN(C(=O)c3cnc[nH]3)CC2)n1 | -3.2%
79 | Cc1cc(C(N)=O)c2c(Br)cccc2n1 | 53.2%
80 | O=C(c1ccccc1)N1CC[C@H]2C[C@H](c3nnc(C4CC4)o3)O[C@@H]2C1 | 38.5%
81 | CN1CCOC(C(=O)Nc2ccc3[nH]nnc3c2)C1 (stereo not given) | 59.7%

Row | SMILES | INHIBITION
82 | O=C(Nc1ccc(CC(=O)N2CCSCC2)cc1)NC1CCCC1 | 33.2%
83 | Cc1nc(C2CCCN2C(=O)CCc2ccccc2)ncc1C(N)=O (stereo not given) | 18.3%
84 | O=C(c1cccc(C2CCNC2)c1)N1CCC(c2ncc[nH]2)CC1 (stereo not given) | -6.61%
85 | CC(C)(C)OC(=O)N1CCC(C(=O)NCCNc2ncccn2)CC1 | -33.9%
86 | CC(C)c1cc(C2CCN(C(=O)Cn3nc4ccccc4n3)CC2)[nH]n1 | 53.2%
87 | CCS(=O)(=O)NCC1Cn2nnc(-c3cccc(C)c3)c2CO1 (stereo not given) | 50.3%
88 | c1csc(CCNC2CCc3ncnn3C2)c1 (stereo not given) | 68.8%
89 | Cc1nccn1C1CCCN(C(=O)c2cccc(Cn3ccnc3)c2)C1 (stereo not given) | -6.14%
90 | COCCN1CCC2(COCc3cnc(N(C)C)nc32)C1 (stereo not given) | -6.23%
91 | CNCc1nc(-c2ccc3c(c2)OCO3)c[nH]1 | 8.4%
92 | Cc1cc(C)n(CC2CCCN2CCC(=O)Nc2cc(C)on2)n1 (stereo not given) | 11.4%
93 | Cc1ccc(C(=O)N2CCC3(CC2)C(=O)NCCN3C)cc1O | 4.64%
94 | CCc1nc2n(n1)CC(NCc1nc3ccccc3o1)CC2 (stereo not given) | 11.9%
95 | Cc1ncc2c(c1CNC(=O)C1(C)CCCCO1)CCNC2 (stereo not given) | 36.9%
96 | Cn1nc2c(cc1=O)CN(CC(=O)Nc1nccs1)CC2 | 13.3%
97 | Cn1cc(C(=O)Nc2cccc(F)c2)ccc1=O | 42.6%
98 | Cc1noc(C2CCC3(CCN(C(=O)C4CCOCC4)CC3)O2)n1 (stereo not given) | 32.2%
99 | CNS(=O)(=O)c1cccc(C(C)NCc2ccc(F)c(F)c2)c1 (stereo not given) | 59.4%
100 | Nc1nnc(CCCNC(=O)c2ccc(C3CCCNC3)cc2)s1 (stereo not given) | 20.6%
101 | c1cc(CN2CCc3ncc(CN4CCCCC4)n3CC2)cs1 | 20.9%
102 | CC(=O)Nc1ccc(-n2cncn2)c(F)c1 | -6.91%
103 | Cn1cc(CN2CCCC(O)C2)c(-c2ccccc2F)n1 (stereo not given) | 3.13%
104 | Cc1ncsc1CCN(C)C(=O)CN1CCCCCC1=O | 30.8%
105 | Cc1ccc(C)c(OCCC(=O)N2CCCN(CC(N)=O)CC2)c1 | -79.3%
